Results published in PubChem BioAssay (Tox21).
Results filed as inconclusive are left out. Calls of active or inactive are those of the source. Unless noted, calls follow the shape of the dose curve; as a rule, active = well fitted curve in the direction sought with a large enough effect in the repeat runs; inconclusive = weak or mixed curves; inactive = no such curve, though single readings can be large; an effect the other way counts as inactive or inconclusive.

Assays:
[1] = qHTS assay to identify small molecule agonists of the estrogen receptor alpha (ER-alpha) signaling pathway in the presence of an antagonist - cell viability counter screen (AID 1259386);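 also: series mostly up to about 92 µM; cells exposed to compounds for 22 h at 37 °C before the viability read; nearly all actives have a fitted effect of over 30% in size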
Outline: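 VM7Luc4E2 cells (endogenous full-length ER-alpha, 4×ERE-luciferase) were held 5 days in phenol red-free medium with 10% charcoal-stripped FBS, plated, then given 10.0nM ICI-182,780 and compounds at 15 concentrations for 22hr at 37C; viability read by CellTiter-Fluor fluorescence.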

[2] = molecular target: Progesterone receptor (Homo sapiens) (UniProt P06401); experiment: qHTS assay to identify small molecule agonists of the progesterone receptor (PR) signaling pathway (AID 1346784; calls by dose curve; also: nearly all actives have a fitted effect of over 30% in size)
Chain of Progesterone receptor (Homo sapiens) (P06401 whole entry, looked up): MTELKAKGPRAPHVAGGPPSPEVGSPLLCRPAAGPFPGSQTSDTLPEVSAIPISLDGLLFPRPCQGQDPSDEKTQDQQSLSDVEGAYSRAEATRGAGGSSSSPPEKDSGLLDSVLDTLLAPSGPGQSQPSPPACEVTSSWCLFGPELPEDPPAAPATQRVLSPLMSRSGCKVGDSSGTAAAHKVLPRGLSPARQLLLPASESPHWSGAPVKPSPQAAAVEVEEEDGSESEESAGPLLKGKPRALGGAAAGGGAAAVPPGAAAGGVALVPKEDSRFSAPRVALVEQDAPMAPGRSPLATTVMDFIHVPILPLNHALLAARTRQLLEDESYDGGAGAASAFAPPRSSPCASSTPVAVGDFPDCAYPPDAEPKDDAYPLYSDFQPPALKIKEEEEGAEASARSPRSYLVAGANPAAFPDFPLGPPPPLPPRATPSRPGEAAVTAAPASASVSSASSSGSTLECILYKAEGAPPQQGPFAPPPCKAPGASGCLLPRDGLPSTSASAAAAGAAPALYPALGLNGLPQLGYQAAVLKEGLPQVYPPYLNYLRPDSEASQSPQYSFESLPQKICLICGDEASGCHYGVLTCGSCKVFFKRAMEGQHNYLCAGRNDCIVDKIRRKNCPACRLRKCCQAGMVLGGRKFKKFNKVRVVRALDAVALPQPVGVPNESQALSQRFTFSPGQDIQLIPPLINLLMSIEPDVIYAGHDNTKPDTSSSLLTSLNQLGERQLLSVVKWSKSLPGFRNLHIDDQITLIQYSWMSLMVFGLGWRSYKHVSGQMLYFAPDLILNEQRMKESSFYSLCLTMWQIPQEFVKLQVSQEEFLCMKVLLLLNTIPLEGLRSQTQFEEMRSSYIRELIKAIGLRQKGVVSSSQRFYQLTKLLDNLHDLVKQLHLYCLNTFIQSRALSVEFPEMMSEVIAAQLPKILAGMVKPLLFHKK
Outline: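 PR-UAS-bla HEK 293T cells carrying a UAS-driven beta-lactamase reporter were seeded in medium with 2% charcoal-stripped FBS, preincubated 6 hr at 37C, then exposed to compounds in DMSO for 16 hr; agonism was read by LiveBLAzer B/G FRET fluorescence.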

[3] = molecular target: Progesterone receptor (Homo sapiens) (UniProt P06401); experiment: qHTS assay to identify small molecule antagonists of the progesterone receptor (PR) signaling pathway (AID 1346795; active = well fitted inhibition curve with a large enough effect in the signal ratio in the repeat runs, not every such curve was filed as active; the % refers to the signal ratio; also: potency is read from the fitted curve at half-maximal effect)
Outline: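 PR-UAS-bla HEK293T cells carrying a UAS-driven beta-lactamase reporter were plated in medium with 2% charcoal-stripped FBS and rested 6 hr at 37C. Compounds were added with 1 nM R5020 (final) for 16 hr, then FRET substrate loaded 2 hr at room temperature.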

[4] = qHTS assay to identify small molecule antagonists of the progesterone receptor (PR) signaling pathway - cell viability counter screen (AID 1346798); also: series mostly up to about 92 µM; nearly all actives have a fitted effect of over 50% in size
Outline: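 PR-UAS-bla HEK293T cells in medium with 2% charcoal-stripped FBS were treated with compounds plus R5020 for 16 hr at 37C. Cell viability was then read by CellTiter-Glo luminescence after 30 min at room temperature in the same wells.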

[5] = qHTS assay to identify small molecule agonists of the progesterone receptor (PR) signaling pathway - cell viability counter screen (AID 1346799; calls by dose curve; also: nearly all actives have a fitted effect of over 45% in size)
Outline: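 PR-UAS-bla HEK293T cells, 3,000 per well in medium with 2% charcoal-stripped FBS, were preincubated 6 hr at 37C, then exposed to compounds for 16 hr; viability was read as CellTiter-Glo luminescence after 30 min at room temperature.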

[6] = qHTS assay to identify small molecule antagonists of the TGF-beta/Smad signaling pathway - cell viability counter screen (AID 1346824); also: nearly all actives have a fitted effect of over 50% in size
Outline: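 Cytotoxicity counter-screen run in the same wells as the beta-lactamase Smad reporter read: CellTiter-Glo luminescence after 30 min at room temperature. HEK 293T SBE-bla cells had 5 hr compound exposure at 37 C with TGF-beta1 (0.25 ng/mL stock).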

[7] = qHTS assay to identify small molecule agonists of the TGF-beta/Smad signaling pathway - cell viability counter screen (AID 1346829); also: top concentration of the series differs between compounds; nearly all actives have a fitted effect of over 45% in size
Outline: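 Same-well cytotoxicity: CellTiter-Glo added after the 2 hr room-temperature beta-lactamase substrate step, luminescence measured 30 min later; cells had 5 hr of compound at 37 C.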

[8] = qHTS assay to identify small molecule agonists of the TGF-beta/Smad signaling pathway (AID 1346859; active = well fitted activation curve with a large enough effect in the signal ratio in the repeat runs, not every such curve was filed as active; the % refers to the signal ratio; also: potency is read from the fitted curve at half-maximal effect; as to activation: series mostly up to about 77 µM)
Outline: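 HEK 293T cells stably carrying a beta-lactamase reporter driven by the Smad binding element were seeded overnight, exposed to DMSO-dissolved compounds for 5 hr at 37 C, 5% CO2, then loaded with FRET substrate for 2 hr at room temperature.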

[9] = molecular target: Thyrotropin-releasing hormone receptor (Homo sapiens) (UniProt P34981); experiment: qHTS assay to identify small molecule antagonists of the thyrotropin-releasing hormone receptor (TRHR) signaling pathway (AID 1346877; active = well fitted inhibition curve with a large enough effect in the repeat runs, not every such curve was filed as active; also: series mostly up to about 51 µM)
Chain of Thyrotropin-releasing hormone receptor (Homo sapiens) (P34981 whole entry, looked up): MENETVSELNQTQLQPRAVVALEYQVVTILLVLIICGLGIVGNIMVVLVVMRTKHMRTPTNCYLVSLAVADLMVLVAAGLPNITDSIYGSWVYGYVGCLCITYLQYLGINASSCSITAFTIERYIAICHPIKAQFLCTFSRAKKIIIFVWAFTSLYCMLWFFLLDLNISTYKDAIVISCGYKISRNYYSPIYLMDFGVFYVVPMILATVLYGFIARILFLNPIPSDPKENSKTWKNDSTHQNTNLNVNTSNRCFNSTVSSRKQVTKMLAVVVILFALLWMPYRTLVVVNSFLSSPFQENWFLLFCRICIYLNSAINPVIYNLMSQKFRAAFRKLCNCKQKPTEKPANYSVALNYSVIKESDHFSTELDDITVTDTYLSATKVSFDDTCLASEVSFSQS
Outline: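 TRHR-expressing HEK293 cells were seeded, cultured 18 h at 37 °C, then loaded with calcium dye for 2 h. Compounds were pre-incubated 5 min at room temperature before 1 nM TRH (final) was added, and kinetic fluorescence was recorded for 3 min.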

[10] = molecular target: Thyrotropin-releasing hormone receptor (Homo sapiens) (UniProt P34981); experiment: qHTS assay to identify small molecule agonists of the thyrotropin-releasing hormone receptor (TRHR) signaling pathway (AID 1346891; calls by dose curve; also: potency is read from the fitted curve at half-maximal effect; as to activation: series mostly up to about 58 µM)
Outline: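 TRHR-expressing HEK293 cells were plated 18 h at 37 °C/5% CO2, loaded with calcium dye 2 h at 37 °C, then given compound in DMSO; fluorescence was read kinetically for 3 min at 1 s intervals.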
% is scaled to controls: 0 for no effect and ±100 for the full control effect.

CCOC(=O)C(F)(F)F
inactive: Potency [1] | Potency [2] | Potency [3] | Potency [4] | Potency [5] | Potency [6] | outcome [7] | Potency [8] | outcome [9] | Potency [10]

CC(CSC(=O)c1ccccc1)C(=O)N1C[C@@H](Sc2ccccc2)C[C@H]1C(=O)O (stereo partly drawn)
inactive: activity change, negative = cytotoxicity [1] 3.85% [at 19 µM] | activation [2] -0.419% [at 19 µM] | activity change, negative = inhibition [3] 1.77% [at 18.9 µM] | activity change, negative = cytotoxicity [4] -8.73% [at 18.9 µM] | activity change, negative = cytotoxicity [5] -1.53% [at 19 µM] | viability change, negative = cytotoxic [6] -6.88% [at 15.8 µM] | activity change, negative = cytotoxicity [7] 4% [at 15.8 µM] | activation [8] 0.21% [at 15.8 µM] | activity, negative = inhibition [9] -5.47% [at 10.5 µM] | activation [10] -0.201% [at 11.8 µM]

CC1=CC[C@H](C(C)C)C=C1
inactive: Potency [1] | Potency [2] | Potency [3] | Potency [4] | Potency [5] | Potency [6] | outcome [7] | Potency [8]

CCCCC
active: Potency [10] 27.1 µM
inactive: Potency [1] | Potency [2] | Potency [3] | Potency [4] | Potency [5] | Potency [6] | outcome [7] | Potency [8]

CCOC(=O)c1cccnc1
inactive: Potency [1] | Potency [2] | Potency [3] | Potency [4] | Potency [5] | Potency [6] | outcome [7] | Potency [8] | outcome [9] | Potency [10]

Cc1ncc(CO)c(C=O)c1O
inactive: Potency [1] | Potency [2] | Potency [3] | Potency [4] | Potency [5] | Potency [6] | outcome [7] | Potency [8] | outcome [9] | Potency [10]

C[N+]1(C)CCC(OC(=O)C(O)(c2ccccc2)C2CCCC2)C1 (stereo not drawn)
inactive: Potency [1] | Potency [2] | Potency [3] | Potency [4] | Potency [5] | Potency [6] | outcome [7] | Potency [8] | outcome [9] | Potency [10]

Cc1[nH]c(C)c(Cl)c(=O)c1Cl
inactive: activity change, negative = cytotoxicity [1] -1.35% [at 19 µM] | activation [2] 2.04% [at 19 µM] | activity change, negative = inhibition [3] 4.44% [at 18.9 µM] | activity change, negative = cytotoxicity [4] 10.6% [at 18.9 µM] | activity change, negative = cytotoxicity [5] 5.96% [at 19 µM] | viability change, negative = cytotoxic [6] 5.33% [at 15.8 µM] | activity change, negative = cytotoxicity [7] 5.04% [at 15.8 µM] | activation [8] 0.225% [at 15.8 µM] | activity, negative = inhibition [9] 2.83% [at 10.5 µM] | activation [10] -1.18% [at 11.8 µM]

c1ccc(CNCCNCc2ccccc2)cc1
inactive: Potency [1] | Potency [2] | Potency [3] | Potency [4] | Potency [5] | Potency [6] | outcome [7] | Potency [8] | outcome [9] | Potency [10]

CCCCCCCCO[C@@H]1O[C@H](CO)[C@@H](O)[C@H](O)[C@H]1O
inactive: Potency [1] | Potency [2] | Potency [3] | Potency [4] | Potency [5] | Potency [6] | outcome [7] | Potency [8] | outcome [9] | Potency [10]

C[N+](C)(C)CCOC(=O)CCC(=O)OCC[N+](C)(C)C
inactive: Potency [1] | Potency [2] | Potency [3] | Potency [4] | Potency [5] | Potency [6] | outcome [7] | Potency [8] | outcome [9] | Potency [10]

NS(=O)(=O)c1ccc(N2CCCCS2(=O)=O)cc1
inactive: Potency [1] | Potency [2] | Potency [3] | Potency [4] | Potency [5] | Potency [6] | outcome [7] | outcome [9] | Potency [10]

CCC(CC)Nc1ccc(C)c(C)c1
inactive: Potency [1] | Potency [2] | Potency [3] | Potency [4] | Potency [5] | Potency [6] | outcome [7] | Potency [8] | outcome [9] | Potency [10]

Brc1c2ccccc2c(Br)c2ccccc12
active: Potency [8] 2.22 µM
inactive: activity change, negative = cytotoxicity [1] 2.81% [at 8.39 µM] | activation [2] 5.54% [at 8.39 µM] | activity change, negative = inhibition [3] 3.87% [at 8.39 µM] | activity change, negative = cytotoxicity [4] 3.37% [at 8.39 µM] | activity change, negative = cytotoxicity [5] 18.6% [at 8.39 µM] | viability change, negative = cytotoxic [6] 16.5% [at 6.97 µM] | activity change, negative = cytotoxicity [7] -9.36% [at 6.97 µM] | activity, negative = inhibition [9] -1.3% [at 4.65 µM] | activation [10] 0.0356% [at 5.23 µM]

CO[C@@H]1[C@H](OC(=O)/C=C/C=C/C=C/C=C/C(=O)O)CC[C@]2(CO2)[C@H]1[C@@]1(C)O[C@@H]1CC=C(C)C
inactive: Potency [1] | Potency [2] | Potency [3] | Potency [4] | Potency [5] | Potency [6] | outcome [7] | Potency [8] | outcome [9] | Potency [10]

Nc1ccc(S(=O)(=O)Nc2ccccc2)cc1
inactive: Potency [1] | Potency [2] | Potency [3] | Potency [4] | Potency [5] | Potency [6] | outcome [7] | Potency [8] | outcome [9] | Potency [10]

COC(=O)c1ccc(I)cc1S(=O)(=O)NC(=O)Nc1nc(C)nc(OC)n1
inactive: Potency [1] | Potency [2] | Potency [3] | Potency [4] | Potency [5] | Potency [6] | outcome [7] | Potency [8] | outcome [9] | Potency [10]

CCC(Cl)CCC(Cl)C(Cl)CC(Cl)C(Cl)C(Cl)CCl (stereo not drawn)
inactive: Potency [1] | Potency [2] | Potency [3] | Potency [4] | Potency [5] | Potency [6] | outcome [7] | Potency [8] | outcome [9] | Potency [10]

O=C(CS)Nc1ccccc1
inactive: Potency [1] | Potency [2] | Potency [3] | Potency [4] | Potency [5] | Potency [6] | outcome [7] | outcome [9] | Potency [10]

CCCCOC(=O)CCCCCCCC(=O)OCCCC
inactive: Potency [1] | Potency [2] | Potency [3] | Potency [4] | Potency [5] | Potency [6] | outcome [7] | Potency [8]

COc1cc(Cl)ccc1Oc1ccc(Cl)cc1Cl
inactive: Potency [1] | Potency [2] | Potency [4] | Potency [5] | Potency [6] | outcome [7] | Potency [8] | outcome [9] | Potency [10]
active: Potency [3] 8.39 µM
